The sample as a whole holds a higher share of hits than the screen did.
RECQ1 inh-1 = qHTS Assay for Inhibitors of RecQ-Like Dna Helicase 1 (RECQ1); RECQ1 DNA unwinding, red fluorescence kinetic read; ATP-dependent DNA helicase Q1 (Homo sapiens), P46063; AID 2549, 2010; 240,000 tested, 0.54% active; Potency, µM (top dose mostly 57.3 µM), inactives show top-dose activity, negative = inhibition, most hits filed as inhibitors;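 further: plate controls were vehicle for no effect and no enzyme for full effect; nearly all actives have a fitted effect of over 30% in size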
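50 nM RECQ1T1 preincubated 15 min with compound in Tris pH 8.0 buffer with MgCl2, DTT, Tween-20 and 2.5 ug/ml poly(dI-dC); started with 200 nM TAMRA/BHQ-2 forked duplex and 2 mM ATP. Unwinding read as fluorescence (525/598 nm), two reads 2 h apart.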
L3MBTL1 inh = qHTS Assay for the Inhibitors of L3MBTL1; 230,000 tested, 0.66% active; Potency, µM (series often up to 57.1 µM), without a hit: at the top dose activity, negative = inhibition, most hits filed as inhibitors; Lethal(3)malignant brain tumor-like protein 1 (Homo sapiens), Q9Y468; AlphaScreen L3MBTL1–H3K9me1 peptide binding; AID 485360, 2010; further: nearly all actives have a fitted effect of over 60% in size
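L3MBTL1 50 nM + b-AHA-H3(1-15)K9me1 75 nM, 30 min RT; compound added, 30 min RT; streptavidin donor/Ni-chelate acceptor beads 10 ug/mL each final, 30 min RT dark; AlphaScreen read.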
APE1 inh = qHTS Assay for Inhibitors of the Human Apurinic/apyrimidinic Endonuclease 1 (APE1); AID 2517, 2012; 350,000 tested, 0.35% active; recombinant APE1, TAMRA/BHQ-2 abasic DNA cleavage fluorescence; Potency, µM (series often up to 65.8 µM), for inactives: at the top dose activity change, negative = inhibition, actives largely listed as inhibitors;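 further: plate controls were vehicle for no effect and reference inhibitor for full effect; nearly all actives have a fitted effect of over 55% in size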
Target sequence (P27695 whole entry, looked up): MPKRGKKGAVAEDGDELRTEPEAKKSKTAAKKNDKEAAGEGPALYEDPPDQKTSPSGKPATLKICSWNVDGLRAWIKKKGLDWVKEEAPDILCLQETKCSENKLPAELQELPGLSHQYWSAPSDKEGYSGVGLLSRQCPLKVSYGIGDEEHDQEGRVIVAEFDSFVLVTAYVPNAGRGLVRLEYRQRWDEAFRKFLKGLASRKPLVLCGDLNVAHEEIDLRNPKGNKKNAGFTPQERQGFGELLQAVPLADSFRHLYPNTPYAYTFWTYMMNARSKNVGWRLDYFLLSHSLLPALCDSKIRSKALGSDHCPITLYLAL
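Substrate: short duplex with […] THF abasic site, 5'-TAMRA and 3'-BHQ-2, 50 nM final. APE1 at 0.75 nM, preincubated 15 min RT with compound. Fluorescence increase from first to third read measured activity.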
BLM helicase inh = qHTS Assay for Inhibitors of Bloom's syndrome helicase (BLM) | recombinant BLM DNA unwinding, fluorescence dequenching | Potency, µM (highest dose often 56.1 µM), inactives show at the highest dose activity change, negative = inhibition, most hits filed as inhibitors | 350,000 tested, 0.2% active | AID 2528, 2010;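 further: plate controls were vehicle for no effect and no enzyme for full effect; nearly all actives have a fitted effect of over 35% in size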
KDM4E inh = qHTS Assay for Inhibitors of Human Jumonji Domain Containing 2E (JMJD2E); JMJD2E catalytic domain, FDH-coupled NADH fluorescence (FDH is formaldehyde dehydrogenase); AID 2147, 2009; Lysine-specific demethylase 4E (Homo sapiens), B2RXH2; 230,000 tested, 1.6% active; Potency, µM (doses to about 57.1 µM), inactives show top-dose activity change, negative = inhibition, usual class: inhibitors; active means well fitted inhibition curve with a large enough effect, not every such curve was filed as active; inconclusive means small, poorly fitted or top-dose-only effect, or another doubt; inactive means no such curve, though single readings can be large or run the other way;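 further: 0% = wells with enzyme and -100% = buffer wells without enzyme; nearly all actives have a fitted effect of over 50% in size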
Target sequence (B2RXH2 1-337 limits assumed): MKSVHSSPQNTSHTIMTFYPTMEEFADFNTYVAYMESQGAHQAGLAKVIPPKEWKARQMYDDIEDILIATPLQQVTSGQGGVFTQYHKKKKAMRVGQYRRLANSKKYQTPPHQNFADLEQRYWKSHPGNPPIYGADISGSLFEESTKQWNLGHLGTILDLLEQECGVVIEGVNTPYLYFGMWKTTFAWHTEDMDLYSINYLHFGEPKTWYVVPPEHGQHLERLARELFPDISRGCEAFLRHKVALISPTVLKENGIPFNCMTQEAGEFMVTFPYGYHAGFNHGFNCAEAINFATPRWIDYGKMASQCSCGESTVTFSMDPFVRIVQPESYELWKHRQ
RECQ1 conf = Confirmation qHTS Assay for Inhibitors of RecQ-Like Dna Helicase 1 (RECQ1); shares compounds with RECQ1 inh-1; RECQ1 helicase DNA unwinding, fluorescence; Potency, µM (doses to about 229 µM), for inactives: at the highest dose activity change, negative = inhibition, hits mostly inhibitors; 610 tested, 28% active; further: nearly all actives have a fitted effect of over 45% in size
ADP FP counter = Counterscreen for RECQ1 Inhibitors: ADP Fluorescence Polarization Displacement Assay; Potency, µM (series often up to 228 µM), for inactives: at the highest dose activity change, negative = inhibition, usual class: inhibitors; 530 tested, 27% active; AID 2711, 2010; shares compounds with RECQ1 inh-1; ADP fluorescence polarization displacement counterscreen; further: nearly all actives have a fitted effect of over 45% in size
RECQ1 inh-2 = Confirmation qHTS Assay for Inhibitors of RecQ-Like Dna Helicase 1 (RECQ1) - Round 2 Cherry Picks | shares compounds with RECQ1 inh-1 | recombinant RECQ1 DNA unwinding, red fluorescence | Potency, µM (top dose mostly 119 µM), without a hit: at the highest dose activity, negative = inhibition, most hits filed as inhibitors | 1,100 tested, 15% active; further: nearly all actives have a fitted effect of over 50% in size
* hit, by the source's call; i = inactive; ? = inconclusive; · = not tested or not shown; ! = a repeat was not active; [ ] = dose if it differs, or a comment. Unless noted, the call rests on the fitted dose curve; in most records, active means well fitted curve in the direction sought with a large enough effect; inconclusive means small, poorly fitted or top-dose-only effect, or another doubt; inactive means no such curve, though single readings can be large; an effect the other way counts as inactive or inconclusive. Unless noted, on the % scale 0 is the no-effect control and ±100 the full control effect; potency means the concentration at half of the fitted maximal effect.

SMILES	RECQ1 inh-1	L3MBTL1 inh	APE1 inh	BLM helicase inh	KDM4E inh	RECQ1 conf	ADP FP counter	RECQ1 inh-2
O=C(CSc1nnc(CNC(=O)c2c(F)cccc2Cl)o1)Nc1ccc2c(c1)OCO2	-0.2%	7.9%	-1.1%	-3.9%	5.5%	·	·	·
Cc1ccccc1CSc1nnc(NC(=O)Cc2cccs2)s1	39.8µM*	?	?	-21.1%	2.8%	·	·	-28.5%
CC(C)C(C(=O)O)N1C(=O)/C(=C/c2cccn2C)SC1=S (centres undefined)	11.8%	-12.4%	-1.3%	-0.7%	-7.2%	·	·	·
O=C1N/C(=N\S(=O)(=O)Cc2ccccc2)S/C1=C/c1cc([N+](=O)[O-])ccc1O	13.0%	-18.2%	-1.5%	-6.4%	-4.7%	19.6%	-2.3%	·
CCn1c(C)c(C)c2cc(C(=O)Nc3cccc(Cl)c3)ccc21	7.94µM*	-13.2%	7.4%	-11.6%	?	-13.8%[114 µM]	10.2%[91.9 µM]	-15.8%
Cc1cnc(CNc2ncnc3ccc(-c4ccc(N(C)C)cc4)cc23)cn1	25.1µM*	·	-8.9%	-22.2%	·	·	·	?
O=C1ON=C(c2ccccc2)/C1=C/c1ccco1	?	28.2µM*	?	1.8%	-28.0%	·	·	-24.7%
O=C(/C=C/c1ccccc1)NC(=S)NNC(=O)c1cccnc1	-6.4%	-2.7%	2.2%	-0.2%	?	·	·	·
COc1ccc(CNC(=O)c2ccc(-c3nc(CSc4ccccc4)c(C)o3)cc2)cc1OC	·	·	·	-14.5%	·	·	·	·
Cn1c(=O)c(C(=O)COc2ccc(C#N)cc2)c(N)n(Cc2ccccc2)c1=O	-1.0%	·	-2.6%	-0.6%	11.1%	·	·	·
O=C(Nc1ncc(Cc2cccc(Cl)c2)s1)c1ccc([N+](=O)[O-])cc1	-11.4%	3.8%	-0.1%	1.1%	15.7%	·	·	·
COCCOC(=O)c1[nH]c2c(c1C)C(=O)CC(c1ccc(F)cc1)C2 (centres undefined)	-8.8%	-0.1%	-7.1%	0.0%	-4.8%	·	·	·
O=C1N/C(=N/NC(=O)c2cccc3ccccc23)S/C1=C\c1ccccc1OCc1ccccc1	?	0.7%	9.8%	-26.2%	5.9%	·	·	?
Cc1ccc(C)c(OCC(=O)NC(Cc2c[nH]c3ccccc23)C(=O)O)c1 (centres undefined)	i	-14.6%	?	-0.1%	?	·	·	·
CSc1ccc(C=O)cc1	-5.5%	-4.1%	-3.4%	·	·	·	·	·
CC(NC(=O)/C(=C/c1cccc([N+](=O)[O-])c1)NC(=O)c1ccco1)C(=O)O (centres undefined)	-10.9%	7.9%	20.9%	2.1%	4.8%	-0.2%	8.4%	·
O=C(CSc1nc2ccsc2c(=O)n1CC1CCC(C(=O)O)CC1)c1ccc(Cl)cc1 (centres undefined)	?	·	?	-16.4%	1.6%	·	·	20µM*
CN(C)S(=O)(=O)c1cc(NC(=O)CNCc2ccccc2)ccc1Cl	·	·	46.3%	2.0%	·	·	·	·
C[C@](N)(Cc1ccc(O)c(O)c1)C(=O)O	2.24µM*!	?	1.58µM*!	17.8µM*!	15.8µM*!	1.41µM*!	12.6µM*	·
COc1ccc(-n2c(SCC(=O)Nc3nc(C)cs3)nnc2-c2ccoc2C)cc1	-18.1%	-1.9%	-1.1%	2.0%	-10.2%	-6.3%	9.1%	·
COc1cc(O)cc(OC)c1OC	i	·	14.2%	-1.8%	-24.1%	·	·	·
CC(=O)C1=C(C)OC2(O)c3ccccc3C(=O)C12O (centres undefined)	?	-9.0%	?	-26.6%	?	·	·	-11.6%
CCOC(=O)c1oc2c(c1C)-c1nn(Cc3c(F)cccc3Cl)cc1CC2	·	·	·	-3.9%	·	·	·	·
CC(O)c1c(-c2ccccc2)nn(C)c1Cl (centres undefined)	39.8µM*	-7.2%	21.6%	-0.6%	0.7%	·	·	-8.5%
COCCn1c(C)cc(C(=O)CSc2nnc(-c3cccnc3)n2-c2ccccc2F)c1C	3.16µM*	-9.4%	0.8%	-11.6%	1.3%	?	50.1µM*	·
SMILES	RECQ1 inh-1	L3MBTL1 inh	APE1 inh	BLM helicase inh	KDM4E inh	RECQ1 conf	ADP FP counter	RECQ1 inh-2
Cc1cccc(N2CCN(CCNC(=O)Nc3ccc(Cl)cc3)CC2)c1C	·	·	·	-0.3%	·	·	·	·
COc1ccc2nc(N3CCCC3)c(C#N)cc2c1	-4.1%	·	-3.3%	-6.6%	-4.2%	·	·	·
CC12CCC(C(=O)NCc3ccccc3)(OC1=O)C2(C)C (centres undefined)	i	?	-4.7%	4.5%	-9.0%	·	·	·
CSc1nc2ccccc2cc1/C=C(\C#N)c1cccc(Cl)c1	12.6µM*	12.3%	15.5%	-2.7%	2.2%	·	·	-6.5%
O=C(O)CC(SCC(=O)NC1CCCc2ccccc21)C(=O)O (centres undefined)	7.2%	-3.1%	-2.2%	1.3%	-11.0%	1.3%	5.7%	·
Cc1ccccc1C1c2[nH]c3ccccc3c2CCN1C(=O)c1ccc(=O)n(C)n1 (centres undefined)	-15.6%	-9.9%	-13.2%	-10.5%	6.6%	·	·	·
CC1=CC2=NC(=O)/C(=C\c3cc(C)n(-c4ccccc4)c3C)C(=N)N2O1	-2.1%	2.7%	-9.9%	1.4%	-186.2%	·	·	·
O=C1CCC([N+](=O)[O-])C(c2ccc(Br)cc2)N1 (centres undefined)	-10.0%	8.4%	13.6%	2.3%	11.2%	·	·	·
CCc1nc(SCC(=O)O)c(C#N)cc1C	i	·	17.9%	-2.9%	-14.8%	·	·	·
O=C(c1cc(-c2ccco2)on1)N1CCCc2ccccc21	39.8µM*	0.0%	11.8%	-21.9%	-7.8%	·	·	?
CC(=O)c1sc2nc(-c3ccco3)ccc2c1N	3.55µM*	-21.8%	3.16µM*	?	?	·	·	-21.3%
CCCCn1c(SCC(=O)c2ccc(O)c(O)c2)nc2ccsc2c1=O	22.4µM*	-2.4%	-8.8%	-24.0%	?	·	·	8.91µM*
O=C(CSc1n[nH]c(=O)n1C1CC1)N1N=C(c2ccc(Cl)cc2)CC1c1ccco1 (centres undefined)	i	·	1.6%	-2.5%	2.8%	·	·	·
Cc1ccc(Nc2ccc(N)cc2S(=O)(=O)O)cc1	?	?	?	-10.5%	?	·	·	-10.5%

Assay outcomes: PubChem BioAssay, National Center for Advancing Translational Sciences (NCATS)
